Experimental findings from PubChem BioAssay (Tox21) are described below.

Values joined by “and” are separate entries in the source; they are usually repeats but may differ in a detail not shown here. Identical values can stand only once. Active and inactive are the calls of the source. Unless noted, the call rests on the fitted dose curve; in most records, active means well fitted curve in the direction sought with a large enough effect in the repeat runs; inconclusive means weak or mixed curves; inactive means no such curve, though single readings can be large; an effect the other way counts as inactive or inconclusive.

A short description of assay [1]: qHTS assay to identify small molecule antagonists of the glucocorticoid receptor (GR) signaling pathway - cell viability counter screen (AID 720693; further: nearly all actives have a fitted effect of over 55% in size; further: potency means the concentration at half of the fitted maximal effect). (qHTS replaces the single test concentration by a dilution series.)
A short description of assay [2]: qHTS assay for identifying genotoxic compounds that show differential cytotoxicity against isogenic chicken DT40 cell lines with known DNA damage response pathways - wild type cell line (AID 743012). Further: nearly all actives have a fitted effect of over 60% in size. Further: potency means the concentration at half of the fitted maximal effect. The method, boiled down: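 Wild-type DT40 cells (300/well) exposed to compounds for 40 hours at 37 C/5% CO2. Viability read by CellTiter-Glo luminescence after 30 min at room temperature.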

A short description of assay [3]: qHTS assay for identifying genotoxic compounds that show differential cytotoxicity against isogenic chicken DT40 cell lines with known DNA damage response pathways - Rad54/Ku70 mutant cell line (AID 743015). Further: nearly all actives have a fitted effect of over 60% in size. Further: potency means the concentration at half of the fitted maximal effect.
Assay [4] in a line: qHTS assay to identify small molecule antagonists of the androgen receptor (AR) signaling pathway - cell viability counter screen (AID 743033; further: nearly all actives have a fitted effect of over 45% in size; further: potency means the concentration at half of the fitted maximal effect).
Assay [5] in a line: qHTS assay to identify small molecule antagonists of the androgen receptor (AR) signaling pathway using the MDA cell line - cell viability counter screen (AID 743041; further: nearly all actives have a fitted effect of over 45% in size; further: potency means the concentration at half of the fitted maximal effect). The method, boiled down: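 Same-well cytotoxicity was assessed by CellTiter-Fluor in MDA-kb2 AR-luc cells after 16 h of compound treatment under R1881 agonism.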
Assay [6] in a line: qHTS assay to identify small molecule antagonists of the thyroid receptor (TR) signaling pathway - cell viability counter screen (AID 743064). Further: nearly all actives have a fitted effect of over 50% in size. Further: potency means the concentration at half of the fitted maximal effect. The method, boiled down:
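CellTiter-Fluor readout, 30 min at 37 °C/5% CO2, following 23.5 h incubation of GH3.TRE-Luc cells with test compound and 1 nM T3 (final).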

A short description of assay [7]: qHTS assay to identify small molecule antagonists of the thyroid receptor (TR) signaling pathway (AID 743065). Further: nearly all actives have a fitted effect of over 55% in size. Further: potency means the concentration at half of the fitted maximal effect. The method, boiled down: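 GH3.TRE-Luc rat pituitary cells (two TREs driving luciferase) were dosed with compound, then stimulated with 1 nM T3 (final) for 23.5 h at 37 C. ONE-Glo luminescence was the read-out, with CellTiter-Fluor fluorescence as the cytotoxicity counter-screen.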

For assay [8], the system named is thyroid hormone receptor (rat, GH3 cells). The assay can be described thus: qHTS assay to identify small molecule agonists of the thyroid receptor (TR) signaling pathway (AID 743066; calls by dose curve).
Assay [9] is described as follows: qHTS assay to identify small molecule antagonists of the estrogen receptor alpha (ER-alpha) signaling pathway using the BG1 cell line - cell viability counter screen (AID 743081).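 Further: compound given together with 17beta-estradiol as the ER stimulus; nearly all actives have a fitted effect of over 45% in size.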 Further: potency means the concentration at half of the fitted maximal effect.
Another assay deals with Aromatase (Homo sapiens) (UniProt P11511). The assay can be described thus: qHTS assay to identify aromatase inhibitors (AID 743083). Further: nearly all actives have a fitted effect of over 55% in size. Further: potency means the concentration at half of the fitted maximal effect.
Sequence of Aromatase (Homo sapiens) (P11511 whole entry, looked up): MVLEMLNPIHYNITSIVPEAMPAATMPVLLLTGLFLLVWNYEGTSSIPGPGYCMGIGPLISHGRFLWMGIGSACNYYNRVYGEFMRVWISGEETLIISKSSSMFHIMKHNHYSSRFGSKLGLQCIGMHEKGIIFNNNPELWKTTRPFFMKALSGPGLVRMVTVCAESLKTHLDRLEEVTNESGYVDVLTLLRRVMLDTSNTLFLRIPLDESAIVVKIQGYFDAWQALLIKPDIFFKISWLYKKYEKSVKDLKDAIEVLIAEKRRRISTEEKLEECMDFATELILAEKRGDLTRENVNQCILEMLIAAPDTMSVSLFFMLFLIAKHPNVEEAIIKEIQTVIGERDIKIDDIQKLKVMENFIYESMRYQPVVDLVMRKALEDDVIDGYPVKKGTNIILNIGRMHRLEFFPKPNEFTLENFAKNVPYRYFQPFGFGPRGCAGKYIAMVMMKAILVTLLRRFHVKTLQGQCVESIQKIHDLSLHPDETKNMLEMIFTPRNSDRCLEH
Assay [10] in a line: qHTS assay to identify small molecule antagonists of the estrogen receptor alpha (ER-alpha) signaling pathway - cell viability counter screen (AID 743074; calls by dose curve;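 further: HEK293 cells carrying ER-alpha-UAS-bla reporter stimulated with 17beta-estradiol; nearly all actives have a fitted effect of over 45% in size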; further: potency means the concentration at half of the fitted maximal effect).
Assay [11] addresses Estrogen receptor (Homo sapiens) (UniProt P03372). The assay can be described thus: qHTS assay to identify small molecule antagonists of the estrogen receptor alpha (ER-alpha) signaling pathway (AID 743069; active means well fitted curve in the direction sought with a large enough effect in the signal ratio in the repeat runs, not every such curve was filed as active; inconclusive means weak or mixed curves, or effect the other way; inactive means no such curve, though single readings can be large or run the other way; the % refers to the signal ratio; further: potency means the concentration at half of the fitted maximal effect). The method in brief: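 Reporter cells (ER-alpha-bla, HEK293 background) are conditioned overnight in stripped-serum medium (2% charcoal-stripped FBS). Compound and 17beta-estradiol exposure runs 18 hr at 37C, 5% CO2.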

The target is the same in assay [12]. As to the kind of experiment: qHTS assay to identify small molecule agonists of the estrogen receptor alpha (ER-alpha) signaling pathway (AID 743075; calls by dose curve;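 further: HEK293 GripTite cells with ER-alpha and UAS-driven beta-lactamase reporter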; further: potency means the concentration at half of the fitted maximal effect).
For assay [13], the target named is Androgen receptor (Homo sapiens) (UniProt P10275). The assay can be described thus: qHTS assay to identify small molecule antagonists of the androgen receptor (AR) signaling pathway (AID 743035; active means well fitted inhibition curve with a large enough effect in the signal ratio in the repeat runs, not every such curve was filed as active; inconclusive means weak or mixed curves, or effect the other way; inactive means no such curve, though single readings can be large or run the other way; the % refers to the signal ratio; further: potency means the concentration at half of the fitted maximal effect). The method in brief:
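HEK293 cells stably carrying UAS-beta-lactamase reporter, 2,000/well, given compounds plus R1881 agonist and incubated 16 h at 37C. LiveBLAzer B/G FRET substrate then added for 2 h at room temperature before fluorescence reading.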

Assay [14] shares this target. The assay can be described thus: qHTS assay to identify small molecule agonists of the androgen receptor (AR) signaling pathway (AID 743036; active means well fitted activation curve with a large enough effect in the signal ratio in the repeat runs, with a control signal flat, not every such curve was filed as active; inconclusive means weak or mixed curves, or effect the other way; inactive means no such curve, though single readings can be large or run the other way; the % refers to the signal ratio). The method in brief:
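Following a 4 h settling period, AR-UAS-bla HEK293 cells were dosed with compounds for 16 h at 37C. A 2 h room-temperature incubation with LiveBLAzer B/G FRET substrate preceded the fluorescence measurement.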

The target is the same in assay [15]. The assay can be described thus: qHTS assay to identify small molecule antagonists of the androgen receptor (AR) signaling pathway using the MDA cell line (AID 743042; further: nearly all actives have a fitted effect of over 55% in size; further: potency means the concentration at half of the fitted maximal effect). The method in brief: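 MDA-kb2 breast carcinoma cells carrying MMTV-luciferase (AR/GR responsive) were co-treated with compounds and the agonist R1881 for 16 h at 37C. Inhibition read as ONE-Glo luminescence; CellTiter-Fluor fluorescence measured in parallel for cytotoxicity.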

Assay [16] concerns the target Estrogen receptor (Homo sapiens) (UniProt P03372). As to the kind of experiment: qHTS assay to identify small molecule agonists of the estrogen receptor alpha (ER-alpha) signaling pathway using the BG1 cell line (AID 743079). Further: nearly all actives have a fitted effect of over 20% in size. Further: potency means the concentration at half of the fitted maximal effect.
Assay [17] can be described thus: qHTS assay to identify small molecule antagonists of the estrogen receptor alpha (ER-alpha) signaling pathway using the BG1 cell line (AID 743080; calls by dose curve;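 further: BG1 cells stimulated with 17beta-estradiol alongside compound; nearly all actives have a fitted effect of over 25% in size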; further: potency means the concentration at half of the fitted maximal effect). The method in brief:
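BG1-Luc-4E2 cells (endogenous full-length ER-alpha, stable 4×ERE-luciferase) were starved 5 days in phenol-red-free medium with 10% charcoal-stripped FBS, plated 24 h, then given compound plus 17beta-estradiol for 21.5 h at 37 C; ONE-Glo luminescence read after 30 min.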

Assay [18] has as its target Androgen receptor (Homo sapiens) (UniProt P10275). As to the kind of experiment: qHTS assay to identify small molecule agonists of the androgen receptor (AR) signaling pathway using the MDA cell line (AID 743040; further: nearly all actives have a fitted effect of over 20% in size). The method, boiled down: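 Human breast carcinoma MDA-kb2 reporter cells (MMTV-luc, AR/GR elements) were treated for 16 h at 37C in 0% CO2 following a 5 h settling period. Signal was quantified by ONE-Glo luminescence.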

Sequence of Androgen receptor (Homo sapiens) (P10275 whole entry, looked up): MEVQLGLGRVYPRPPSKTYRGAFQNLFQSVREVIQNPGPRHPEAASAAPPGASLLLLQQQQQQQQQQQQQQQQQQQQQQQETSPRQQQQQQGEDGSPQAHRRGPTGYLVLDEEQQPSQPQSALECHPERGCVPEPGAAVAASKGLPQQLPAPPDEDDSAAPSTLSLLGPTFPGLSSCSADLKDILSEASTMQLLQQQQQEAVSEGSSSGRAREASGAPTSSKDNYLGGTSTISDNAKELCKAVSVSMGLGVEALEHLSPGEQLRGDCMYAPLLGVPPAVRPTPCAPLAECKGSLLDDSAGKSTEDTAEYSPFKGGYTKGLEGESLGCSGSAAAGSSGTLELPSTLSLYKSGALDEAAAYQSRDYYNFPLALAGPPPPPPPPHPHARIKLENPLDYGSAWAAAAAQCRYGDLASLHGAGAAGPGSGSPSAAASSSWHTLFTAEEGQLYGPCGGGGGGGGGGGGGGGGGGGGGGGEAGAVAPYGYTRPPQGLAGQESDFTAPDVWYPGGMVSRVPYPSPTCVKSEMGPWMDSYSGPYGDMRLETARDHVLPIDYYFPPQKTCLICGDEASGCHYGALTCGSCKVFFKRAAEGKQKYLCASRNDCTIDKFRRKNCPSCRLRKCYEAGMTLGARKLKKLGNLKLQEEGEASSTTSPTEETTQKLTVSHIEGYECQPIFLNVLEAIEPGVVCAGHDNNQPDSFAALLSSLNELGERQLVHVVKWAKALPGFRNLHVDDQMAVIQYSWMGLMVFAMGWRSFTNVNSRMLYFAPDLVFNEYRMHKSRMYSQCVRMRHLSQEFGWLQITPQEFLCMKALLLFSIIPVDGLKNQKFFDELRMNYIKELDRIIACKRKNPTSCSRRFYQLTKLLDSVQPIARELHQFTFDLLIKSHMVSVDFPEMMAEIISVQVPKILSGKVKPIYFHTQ
Sequence of Estrogen receptor (Homo sapiens) (P03372 whole entry, looked up): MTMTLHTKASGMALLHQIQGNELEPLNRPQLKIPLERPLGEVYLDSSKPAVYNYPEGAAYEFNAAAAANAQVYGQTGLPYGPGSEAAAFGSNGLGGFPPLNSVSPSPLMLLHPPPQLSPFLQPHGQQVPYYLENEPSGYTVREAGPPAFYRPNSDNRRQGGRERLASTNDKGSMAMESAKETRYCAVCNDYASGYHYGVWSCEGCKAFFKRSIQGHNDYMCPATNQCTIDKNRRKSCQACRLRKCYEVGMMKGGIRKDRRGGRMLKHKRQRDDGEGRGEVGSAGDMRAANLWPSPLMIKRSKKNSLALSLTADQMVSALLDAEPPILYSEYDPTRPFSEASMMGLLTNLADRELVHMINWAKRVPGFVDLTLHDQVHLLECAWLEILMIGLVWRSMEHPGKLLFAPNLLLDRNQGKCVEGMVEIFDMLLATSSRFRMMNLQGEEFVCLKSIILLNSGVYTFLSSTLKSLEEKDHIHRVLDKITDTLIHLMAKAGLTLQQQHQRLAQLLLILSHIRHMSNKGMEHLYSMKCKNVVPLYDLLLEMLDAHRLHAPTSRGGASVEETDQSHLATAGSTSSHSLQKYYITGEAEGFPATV

For the molecule `C[C@@H]1O[C@@H](O[C@@H]2C=C3CC[C@@H]4[C@H](CC[C@]5(C)[C@@H](c6ccc(=O)oc6)CC[C@]45O)[C@@]3(C)CC2)[C@H](O)[C@H](O)[C@H]1O`, the Potency in [1] was 0.091 µM (active); in assay [2], 0.127 µM (active); in [3] it was 0.127 µM (active); in assay [4] it was 0.0057 µM (active). In addition, the Potency entry (in assay [5]; in assay [6]; in assay [7]; in assay [9]; with Aromatase (Homo sapiens)) was “inactive” in each case. Further, the molecule was classed as inactive in assay [8].
As for `CC(Cc1ccc(C(C)(C)C)cc1)CN1C[C@@H](C)O[C@@H](C)C1` (some centres not stated), the Potency entry in assay [1], in assay [5], in assay [6], in assay [10] and in [9] was “inactive” in each case. For the same molecule, the values for the Potency in [2] and in [3] were 9.69 µM (active) and 4.86 µM (active), respectively. Also, the call in assay [8] was inactive.
Take `O=C(O)c1cc[c]([Hg][Cl])cc1`: the Potency entry in assay [1], in assay [2], in assay [5], in [11], in [10] and in assay [9] was “inactive” throughout. The Potency in assay [3] is 1.54 µM (active); in assay [4], 54.9 µM (active); in assay [6] it was 17.2 µM (active); in assay [7], 6.86 µM (active); in [12], 49 µM [activator] (active); with Aromatase (Homo sapiens), 61.1 µM (active). In addition, the call in assay [8] was inactive.
For the molecule `CNC(C)Cc1ccc2c(c1)OCO2` (configuration not stated), the Potency entry in assay [1], in assay [2], in assay [4], in assay [13], in assay [14] and in assay [5] was “inactive” throughout. The Potency entry in assay [15], in assay [6], in assay [7], in assay [11], in [10] and in assay [12] was “inactive” each time. The Potency entry (in assay [16]; in assay [17]; in the assay with Aromatase (Homo sapiens)) was “inactive” throughout. The molecule was called inactive in assay [8].
With `COc1cc(C=O)cc2c1[C@H](COC(N)=O)[C@]1(OC(C)=O)ON2C[C@H]2[C@@H]1N2C(C)=O`, the Potency was 0.49 µM (active) in assay [1]; 0.0154 µM (active) in assay [2]; 0.0069 µM (active) in assay [3]; 0.864 µM (active) in [6]; 0.433 µM (active) in [7]; 5.49 µM [inconclusive] (active) in assay [11]. Also, the Potency was 0.217 µM (active) in [17] and 3.44 µM (active) in the assay with Aromatase (Homo sapiens). Also, the result in [8] was inactive. Further, the Potency entry in assay [12] is “inactive”.
For `O=c1[nH]c2ccccc2n1CCCN1CCC(n2c(=O)[nH]c3cc(Cl)ccc32)CC1`, the Potency entry (in [1]; in assay [4]; in assay [5]; in assay [9]; in the assay with Aromatase (Homo sapiens)) was “inactive” throughout. Further, the Potency is 26.6 µM (active) in [2], 23.7 µM (active) in assay [3] and 26.6 µM (active) in assay [7].
For the molecule `N#CCCSCCC#N`, the Potency entry in assay [1], in assay [2], in [3], in assay [4], in assay [13] and in assay [5] was “inactive” in each case. In addition, the Potency result in assay [15], in assay [6], in [7], in [11], in [10] and in assay [12] was “inactive” throughout. Also, the Potency entry (in [17]; in [9]; with Aromatase (Homo sapiens)) was “inactive” throughout. In addition, the molecule was called inactive in [8].
On to `CC(C)CC(C)(c1ccc(O)cc1)c1ccc(O)cc1`, for which the Potency in [1] was 49 µM (active); in assay [3], 54.6 µM (active); in [4] it was 55.1 µM (active); in assay [6] it was 54.6 µM (active) and 54.5 µM (active); in assay [7] it was 27.4 µM (active) and 38.6 µM (active); in assay [10] it was 55.1 µM (active). Besides, the Potency in the assay with Aromatase (Homo sapiens) is 48.7 µM (active). Further, the Potency entry in assay [2] and in [9] was “inactive” throughout. Also, the result in assay [8] was inactive.
As for `C=CC(=O)OCC(COC(=O)C=C)(COC(=O)C=C)COC(=O)C=C`, the Potency is 8.71 µM (active) in [1]; 0.77 µM (active) in [2]; 0.686 µM (active) in [3]; 6.92 µM (active) in assay [4]; 4.36 µM (active) in [13]; 7.7 µM (active) in [5]. Moreover, the Potency in assay [15] is 1.93 µM (active); in assay [6], 2.73 µM (active); in assay [7], 1.93 µM (active); in assay [10] it was 43.6 µM (active); in assay [12] it was 27.5 µM [inconclusive] (active); in [9] it was 24.3 µM (active). Moreover, in the assay with Aromatase (Homo sapiens), the Potency is 3.06 µM (active). Besides, the result in assay [8] was inactive.
`CC(C)CCCCCOC(=O)c1ccccc1C(=O)OCCCCCC(C)C`: the Potency result in assay [1], in assay [2], in assay [3], in assay [4], in assay [5] and in [7] was “inactive” throughout. Further, the Potency entry in assay [11], in assay [10], in assay [12], in assay [16], in assay [17] and in [9] was “inactive” throughout. Besides, the Potency entry with Aromatase (Homo sapiens) is “inactive”. Moreover, the molecule was classed as inactive in [8].
`CC1(C)CN=C(NN=C(/C=C/c2ccc(C(F)(F)F)cc2)/C=C/c2ccc(C(F)(F)F)cc2)NC1`: the Potency in assay [1] was 24.5 µM (active); in assay [2], 4.33 µM (active); in assay [3] it was 4.33 µM (active); in [4] it was 21.9 µM (active); in [6] it was 12.2 µM (active); in [7], 12.2 µM (active). In addition, the Potency in [11] is 49 µM [cytotoxic] (active); in [10], 43.6 µM (active); in [16] it was 3.06 µM (active); in assay [9], 61.1 µM (active); in the assay with Aromatase (Homo sapiens), 8.63 µM (active). The call in assay [8] was inactive.
As for `Cc1cc(N=Nc2ccccc2C)ccc1N`, the Potency was 49 µM (active) in assay [1]; 27.3 µM (active) in [2]; 27.3 µM (active) and 19.3 µM (active) in assay [3]; 21.9 µM (active) in assay [13]; 24.3 µM (active) in assay [6]; 7.7 µM (active) and 27.3 µM (active) in [7]. In [9], the Potency was 24.3 µM (active) and 27.3 µM (active). Moreover, the Potency entry (in assay [15]; in assay [10]; with Aromatase (Homo sapiens)) was “inactive” each time. Besides, the molecule was classed as inactive in [8].
On to `c1ccc2cc3c(cc2c1)-c1cccc2cccc-3c12`, for which the Potency result in assay [1], in assay [2], in assay [3], in assay [4], in assay [18] and in assay [5] was “inactive” throughout. Moreover, the Potency result (in assay [7]; in assay [10]; in assay [16]; with Aromatase (Homo sapiens)) was “inactive” in each case. Besides, the molecule was classed as inactive in assay [8]. Further, in assay [17], the Potency is 0.269 µM (active).
`CN(C)CCc1c[nH]c2cccc(O)c12`: the Potency entry in [1], in assay [4], in assay [5], in assay [6] and in assay [10] was “inactive” each time. Moreover, the Potency was 30.3 µM (active) in assay [2] and 42.8 µM (active) in assay [3]. Further, in [8], the molecule was classed as inactive.
